Measured values: PubChem BioAssay AID651819 (National Center for Advancing Translational Sciences (NCATS), 2012)
The whole screen tested about 360,000 compounds, of which about 1,100 (0.31%) were called active. Cut-off read from the data, not from the text of the source: active = activity change below about -30%; inactive = the rest. Only a selection was taken, and actives are over-represented in it overall.

tested on: cytosolic chaperonin (CCT/TRiC complex); assay: High-Throughput Screening for Modulators of Cytosolic Chaperonin Activity; settings: purified chaperonin ATPase assay, HTRF ADP detection, 30 min; stronger effect = lower value
Summary of the method: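 We incubate TRiC, 40 or 20 nM final, with library compounds at 76 uM and 10 uM ATP for 30 min at 37 °C. ADP formed is detected with Transcreener HTRF reagents after 30 min at room temperature.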
% is set by controls: 0 for no effect and ±100 for the full control effect.

For `Cc1cc(OC(=O)c2ccc(OC(C)C)cc2)c([N+](=O)[O-])c(=O)[nH]1`, which activity change is on record?
The activity change was -0.062% (inactive).

For `O=C(CSCc1c(Cl)cccc1Cl)NN1C(=O)c2ccccc2C1=O`, which activity change is on record?
The activity change was -44% (active).

With `COc1cc2nc(CN(C)Cc3ccc(F)cc3)[nH]c(=O)c2cc1OC` as the molecule, how does the activity change read?
Its activity change is -1.05% (inactive).

Which activity change does the source give for `CCc1ccc(C(=O)N2CCN(S(=O)(=O)c3sc(C(=O)O)c(C)c3C(=O)O)CC2)cc1` here?
Its activity change is -1.96% (inactive).

`Nc1nonc1-n1nnc(C(=O)N/N=C/c2cc(Br)ccc2O)c1CSC1=NCCS1` was tested. Which activity change did it give?
Its activity change is 1.21% (inactive).

Which activity change does the source give for `CSCCC(=O)N1CCCC(CNC(=O)c2ccccc2Cl)C1` (stereo unspecified) here?
Its activity change is -0.386% (inactive).

With `CCOc1ccccc1NC(=O)CCc1nnc2ccc(NCc3ccco3)nn12` as the molecule, how does the activity change read?
The activity change was 1.37% (inactive).

With `CN(C)S(=O)(=O)N1CCC(Oc2cccc(C(=O)NCCCC3CCCC3)c2)CC1` as the molecule, how does the activity change read?
The activity change was -87.6% (active).

With `Cc1ccc(CNC(=O)CCN2C(=O)[C@@H]3Cc4ccccc4CN3C2=O)cc1` as the molecule, how does the activity change read?
Its activity change is -0.496% (inactive).

With `CCN1CCN(C(C(=O)NC2CCCC2)c2cc3c(cc2[N+](=O)[O-])OCO3)CC1` (stereo unspecified) as the molecule, how does the activity change read?
Its activity change is -0.623% (inactive).

Which activity change does the source give for `CCN1C(=NCc2ccc(OC)cc2)N[C@@H](CCc2ccccc2)[C@H](C(=O)NCc2ccc(OC)cc2)[C@H]1C` here?
Its activity change is -0.204% (inactive).

Which activity change does the source give for `O=C(Nc1cccnc1Oc1ncnc2cc(Cl)ccc12)c1ccc(F)cc1` here?
Its activity change is 1.03% (inactive).

`Nn1c(SCC(=O)Nc2ccc3c(c2)CCC3)nnc1C1CC1` was tested. Which activity change did it give?
The activity change was -0.2% (inactive).

How did the activity change turn out when `Cc1ccc(CN2C(=O)CCC2C(=O)NCCCN2CCCCC2C)cc1` (stereo unspecified) was run?
Its activity change is 0.0456% (inactive).

`COc1ccc(N)c(C)c1` was tested. Which activity change did it give?
The activity change was -0.166% (inactive).

`O=C(NCCC1CCCCN1S(=O)(=O)c1ccc(Cl)cc1)C(=O)NCc1ccco1` (stereo unspecified) was tested. Which activity change did it give?
Its activity change is 2.22% (inactive).

`COc1ccc(CCNS(=O)(=O)c2ccc(Cl)s2)cc1OC` was tested. Which activity change did it give?
The activity change was -1.56% (inactive).

Which activity change does the source give for `O=C(CCN1C(=O)[C@@H]2Cc3ccccc3CN2C1=O)NCCc1ccccc1` here?
The activity change was -0.128% (inactive).

For `CC(=O)c1c(C)n(-c2ccc(N(C)C)cc2)c2ccc(OCC(N)=O)cc12`, which activity change is on record?
The activity change was 0.0827% (inactive).

For `O=C(c1ccc(Cl)cc1)n1cnc2ccccc21`, which activity change is on record?
The activity change was -0.842% (inactive).

With `Cc1c(O)c(C)c2c(c1O)C(=O)C[C@@H](c1ccccc1)O2` as the molecule, how does the activity change read?
Its activity change is -31.9% (active).

`C/C(Cc1ccccc1)=N\NC(=O)CNC(=O)c1ccccc1Cl` was tested. Which activity change did it give?
Its activity change is 0.921% (inactive).

How did the activity change turn out when `CN(C(=O)CC(NC(=O)c1ccccc1)(c1ccccc1)c1ccccc1)c1ccccc1` was run?
Its activity change is -1.61% (inactive).

Which activity change does the source give for `COC(=O)c1ccc(SCc2ccccc2)nc1` here?
Its activity change is -0.717% (inactive).

`O=C(CS(=O)(=O)c1ccccc1)Nc1ccc(S(=O)(=O)Nc2ccccn2)cc1` was tested. Which activity change did it give?
Its activity change is 0.548% (inactive).

`CC(=O)c1cc2c(cc1NC(=O)CN1CCCCCC1)OCO2` was tested. Which activity change did it give?
The activity change was -1.13% (inactive).

For `Cc1ccc2c(c1)c1ncnc(N3CCc4ccccc4C3)c1n2C`, which activity change is on record?
Its activity change is 1.95% (inactive).

For `COc1ccc(NC(=O)C2CCC(CNS(=O)(=O)c3csc(C(N)=O)c3)CC2)cc1OC` (stereo unspecified), which activity change is on record?
Its activity change is -80.6% (active).

For `COC(=O)c1ccc(Nc2ncnc3sccc23)cc1`, which activity change is on record?
Its activity change is -2.64% (inactive).

For `COC(=O)c1sccc1N/N=C(\C)c1ccc(F)c(Cl)c1`, which activity change is on record?
Its activity change is 0.343% (inactive).

Which activity change does the source give for `CCOC(=O)C1CCN(C(=O)COc2cc(C)c(Br)c(C)c2)CC1` here?
Its activity change is -2.02% (inactive).

With `Cc1ccccc1NC(=O)c1cc(S(=O)(=O)N2CCOCC2)cs1` as the molecule, how does the activity change read?
Its activity change is -3.83% (inactive).

`COc1c(Br)cc2c(C)c(C(=O)N3CCOCC3)oc2c1Br` was tested. Which activity change did it give?
The activity change was -0.84% (inactive).

Which activity change does the source give for `CC(C)(C)OC(=O)CNC(=O)c1[nH]cnc1C(=O)N[C@@H](CCCCN)C(=O)OC(C)(C)C` here?
Its activity change is 0.783% (inactive).

Which activity change does the source give for `Nc1ccc(OCC(O)C[n+]2ccc(CCS(=O)(=O)[O-])cc2)cc1` (stereo unspecified) here?
Its activity change is -32.1% (active).

How did the activity change turn out when `CCc1ccccc1NC(=O)Cc1cn(C)c2ccccc12` was run?
The activity change was -2.82% (inactive).

Which activity change does the source give for `CC(=O)c1ccc(NC(=O)CCc2nnc3ccc(NCc4ccco4)nn23)cc1` here?
The activity change was -1.16% (inactive).

With `Cn1nc([N+](=O)[O-])nc1Sc1ccc(C(C)(C)C)cc1` as the molecule, how does the activity change read?
Its activity change is -4.31% (inactive).

`O=C(NCc1cccnc1)c1cnc2ccccc2n1` was tested. Which activity change did it give?
The activity change was -37.4% (active).

With `Cc1ccc2[nH]c(=O)c(CN(C)S(=O)(=O)c3cccc4nonc34)cc2c1` as the molecule, how does the activity change read?
The activity change was -2.6% (inactive).

How did the activity change turn out when `CCOCCCN1C(=O)C2C(C(=O)Nc3ccc(OCC)cc3)C3C=CC2(O3)C1C(=O)NC1CCCCC1` (stereo unspecified) was run?
The activity change was -2.83% (inactive).

`NC(=O)c1nsc(C(=O)N(CCCN2CCOCC2)C(C(=O)NC2CCCCC2)c2ccc(Cl)cc2)c1N` (stereo unspecified) was tested. Which activity change did it give?
The activity change was -0.121% (inactive).

How did the activity change turn out when `Cc1ccc(S(=O)(=O)/N=C(/NC(=S)Nc2c(C)n(C)n(-c3ccccc3)c2=O)c2ccccc2)cc1` was run?
Its activity change is -1.68% (inactive).

For `CCOC(=O)c1c(CN2CCOCC2)n(-c2ccccc2)c2ccc(O)cc12`, which activity change is on record?
The activity change was -1.1% (inactive).

Which activity change does the source give for `Cc1[nH]n(C)c(=O)c1C(=O)c1c(-c2c(Cl)cccc2Cl)noc1C` here?
The activity change was -45.8% (active).

How did the activity change turn out when `COC(=O)C[C@H]1C[C@@H]2c3cc(N(C)C)ccc3O[C@@H]2[C@H](CO)O1` was run?
The activity change was -1.3% (inactive).

How did the activity change turn out when `CC(CO)(CO)NC(=O)c1ccc(=O)[nH]n1` was run?
The activity change was 1.59% (inactive).

With `CCO[C@H]1OC(C(=O)N2CCN(Cc3ccccc3)CC2)=C[C@@H](c2cn(C(C)=O)c3ccccc23)[C@@H]1CCCO` as the molecule, how does the activity change read?
Its activity change is 0.631% (inactive).

For `Cc1noc(C)c1S(=O)(=O)N1CCCC(C(=O)Nc2nccs2)C1` (stereo unspecified), which activity change is on record?
The activity change was -0.498% (inactive).

With `CCOC(=O)[C@@H]1[C@H]2COc3ccc(Br)cc3[C@H]2N2C(=O)N(c3ccc(Cl)cc3)C(=O)[C@@]12C` as the molecule, how does the activity change read?
Its activity change is -1.17% (inactive).

How did the activity change turn out when `O=C(NCCCN1CCCCCC1)C1CC(=O)N(C2CCCC2)C1` (stereo unspecified) was run?
Its activity change is -44.9% (active).

`OC(c1ccccc1)c1nc(-c2cnc3ccccc3c2)cs1` (stereo unspecified) was tested. Which activity change did it give?
Its activity change is -40.1% (active).

For `O=C(Cc1ccccn1)c1ccc(O)cc1O`, which activity change is on record?
Its activity change is -0.381% (inactive).

How did the activity change turn out when `Cc1ccc(-c2nc(CS(=O)(=O)CC(=O)NCc3ccc4c(c3)OCO4)c(C)o2)cc1` was run?
Its activity change is -39.8% (active).

How did the activity change turn out when `Cc1ccc(-c2c(C)n([O-])c3c([n+]2=O)CCC3)cc1` was run?
The activity change was -0.716% (inactive).

For `COC(=O)c1ccccc1NC(=O)CSc1ccccn1`, which activity change is on record?
Its activity change is -2.39% (inactive).

Which activity change does the source give for `COc1ccc(C(O)c2nc(-c3ccc4c(c3)OCO4)cs2)cc1` (stereo unspecified) here?
The activity change was -0.395% (inactive).

Which activity change does the source give for `O=C(CSC1=NS(=O)(=O)c2cc(F)ccc2N1)Nc1ccccc1F` here?
Its activity change is 0.641% (inactive).

For `CCOC(=O)c1ccccc1NC(=O)c1c(N)n(C)c(=O)[nH]c1=O`, which activity change is on record?
Its activity change is 2.1% (inactive).

`O=C(NCc1ccncc1)C(=O)NCC1OCCN1S(=O)(=O)c1ccc(Br)cc1` (stereo unspecified) was tested. Which activity change did it give?
The activity change was -45.4% (active).

With `CCN(CC)CCCN=C(N)N` as the molecule, how does the activity change read?
Its activity change is -0.0838% (inactive).

`CC(Cc1cccs1)N(Cc1ccc(Cl)cc1)C(=O)c1ccncc1` (stereo unspecified) was tested. Which activity change did it give?
The activity change was 1.98% (inactive).

`Cc1ccc2nc(SCC(=O)NC3CCCC3)[nH]c2c1` was tested. Which activity change did it give?
The activity change was -1.34% (inactive).

How did the activity change turn out when `O=C(NNC(=O)c1cccc(S(=O)(=O)Nc2ccc(Cl)cc2)c1)c1ccc(=O)[nH]c1` was run?
The activity change was -0.309% (inactive).

`O=C(CCCCCn1c(=S)[nH]c2cc3c(cc2c1=O)OCO3)N1CCN(c2ccc(F)cc2)CC1` was tested. Which activity change did it give?
Its activity change is -31.7% (active).

With `COc1ccc(Nc2cc(Sc3ccc(OC)cc3)ncn2)cc1` as the molecule, how does the activity change read?
Its activity change is -0.999% (inactive).
